Data as given in the supplement of paper PMC6805474.

The compounds below were run on Schistosoma mansoni schistosomula (LE) (assay: XTT viability relative to DMSO control; higher = more viable (less active)). Conditions: 72 h; 10 µM.
Description: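 XTT/PMS was then added for a further 24 h (72 h total) and A450 was read. % viability = (sample - heat-killed control)/(DMSO control - heat-killed control) x 100, from duplicate wells in two independent experiments.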
With `Cc1nn(Cc2ccccc2)c(Cl)c1C(=O)NC1CCCCCC1` the XTT viability was 87.9%.
`CC1COC(Cn2cncn2)(c2ccc(Oc3ccc(Cl)cc3)cc2Cl)O1` (centres undefined) was tested, and the XTT viability was 47.3%.
`CCc1nn(C)c(C(=O)NCc2ccc(Oc3ccc(C)cc3)cc2)c1Cl` was tested, and the XTT viability was 72.8%.
`O=C1O[C@@H](CO)CN1c1cc(F)c(C2=CCN(Cc3ccccc3)CC2)c(F)c1` was tested, and the XTT viability was 127%.
`CC1(C)OB(O)c2ccc(C3=NOC(c4cc(Cl)c(F)c(Cl)c4)(C(F)(F)F)C3)cc21` (centres undefined) showed an XTT viability of 33.5%.
Compound `Cc1cc(C2=NOC(c3cc(Cl)c(F)c(Cl)c3)(C(F)(F)F)C2)ccc1C(=O)NCc1ccc2c(c1)C(C)(C)OB2O` (centres undefined) has an XTT viability of 23.2%.
Compound `Nc1c2c(nc3sc4c(c13)CCCC4)CCCC2` has an XTT viability of 89.4%.
With `Cc1nn(C)c(C)c1NS(=O)(=O)c1c(Cl)cc(-c2ccnc(N3CCNCC3)c2)cc1Cl` the XTT viability was 121%.
In the case of `CO[C@@H]1CN(c2ccc(C#CC3(O)CN4CCC3CC4)c(Cc3ccccc3)n2)C[C@H]1O` (some centres undefined), the XTT viability is reported as 90.7%.
Work on `CO/C=C(/C(=O)OC)c1ccccc1Oc1cc(Oc2ccccc2C#N)ncn1` yielded an XTT viability of 79.5%.
For `CC(C)(C)C(O)C(Oc1ccc(-c2ccccc2)cc1)n1cncn1` (centres undefined), the XTT viability was 106%.
With `O=C1O[C@@H](COc2ccon2)CN1c1cc(F)c(C2=CCN(Cc3ccccc3)CC2)c(F)c1` the XTT viability was 72.9%.
Compound `CO/N=C(\C(=O)OC)c1ccccc1CO/N=C(\C)c1cccc(C(F)(F)F)c1` has an XTT viability of 109%.
In the case of `Cc1cccc(C(=O)Nc2ccnc(N(C)C3CCN(CC(C)C)CC3)c2)c1`, the XTT viability is reported as 125%.
